These results are taken from PubChem BioAssay.

Assay [1] has as its system Human papillomavirus type 1a protein E7 (residues 44-93). Briefly: HPV1a E7 fragment binders on microarrays, primary screen, biochemical, small-molecule microarray, residues 44-93, 635 nm fluorescence (AID 1108).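 Further: E7 fragment applied at 1 µg/mL in TBST for 1 h at 4 C; score combines spot fluorescence with its signal to noise ratio.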 As to conditions: small-molecule microarray binding, fluorescence 635 nm; higher = more signal.
A short description of assay [2]: modulators of HCV replicon luciferase signal, primary screen, HCV replication inhibitor project, Huh7 cells, luciferase reporter (AID 1109).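 Further: huh7 hepatoma cells harbouring a luciferase neomycin HCV replicon reporter; luciferase luminescence as measure of HCV replicon replication; test concentration not given here.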 The settings on record: 48 h, higher = more signal.
Assay [3] deals with Left-right determination factor 2 (Homo sapiens) (UniProt O00292). In words: LEFTY2 binders on small-molecule microarrays, primary screen, biochemical, small-molecule microarray, 635 nm fluorescence scan (AID 1110). The settings on record: LEFTY2 binding, higher = more signal.
The target of assay [4] is Calmodulin-1 (Homo sapiens) (UniProt P0DP23). Briefly: CALM1 binders on microarrays, EGTA buffer, profiling panel, biochemical, small-molecule microarray, Cy5-labelled CALM1 (AID 1111).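 Further: labelled calmodulin applied in Tris saline Tween buffer holding calcium plus EGTA and DTT.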 The settings on record: Cy5-CALM1 binding fluorescence, higher = more signal.
Assay [5] has the same target. Briefly: calcium-bound CALM1 binders on microarrays, profiling panel, artefact control for SMM control-protein annotation, biochemical, small-molecule microarray, Cy5-labelled CALM1, plus calcium (AID 1112).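 Further: score merges spot fluorescence with signal to noise from triplicate slides.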 As to conditions: Cy5-CALM1 binding fluorescence, higher = more signal.
Assay [6] is described as follows: small-molecule microarray binders of probe aWnt5a, primary screen, biochemical, biotinylated probe, 635/667 nm fluorescence (AID 1113).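 Further: score merges 667 nm fluorescence intensity with signal-to-noise per printed feature.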 As to conditions: higher = more signal.
The nature of assay [7]: small-molecule microarray binders of probe aShh, primary screen, biochemical, biotinylated probe, 635/667 nm fluorescence (AID 1114).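 Further: probe is biotin-labelled aShh protein from a stem cell growth factor screen; measures binding of labelled protein to compounds printed on the slide; score merges feature fluorescence at 667 nm with signal-to-noise.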 The settings on record: higher = more signal.
The nature of assay [8]: small-molecule microarray binders of probe aNog, primary screen, biochemical, biotinylated probe, 635/667 nm fluorescence (AID 1115).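 Further: probe is biotinylated aNog protein used at 0.15 µg/mL for 1 h at 4 C; z-score combines 667 nm fluorescence of each spot with its signal to noise.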 The settings on record: higher = more signal.
Assay [9] concerns the target Torsin-1A-interacting protein 1 (Homo sapiens) (UniProt Q5JTV8). In words: LAP1 binders from COS7 cell lysate, primary screen, small-molecule microarray, 635/667 nm fluorescence (AID 1116). As to conditions: COS7-hLAP1 lysate binding, 635 nm fluorescence, higher = more signal.
In assay [10] the target is Alpha-bungarotoxin (Bungarus multicinctus) (UniProt P60615). In words: alpha-bungarotoxin binders on microarray, profiling panel, artefact control for SMM control protein annotation, biochemical, small-molecule microarray, Alexa647 label, 635/667 nm fluorescence (AID 1117). As to conditions: alpha-BTX-A647 binding fluorescence, higher = more signal.
Sequence of Alpha-bungarotoxin (Bungarus multicinctus) (P60615 whole entry, looked up): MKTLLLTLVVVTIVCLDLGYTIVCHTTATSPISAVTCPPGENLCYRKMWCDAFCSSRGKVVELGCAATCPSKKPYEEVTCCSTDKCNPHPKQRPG

Sequence of Left-right determination factor 2 (Homo sapiens) (O00292 whole entry, looked up): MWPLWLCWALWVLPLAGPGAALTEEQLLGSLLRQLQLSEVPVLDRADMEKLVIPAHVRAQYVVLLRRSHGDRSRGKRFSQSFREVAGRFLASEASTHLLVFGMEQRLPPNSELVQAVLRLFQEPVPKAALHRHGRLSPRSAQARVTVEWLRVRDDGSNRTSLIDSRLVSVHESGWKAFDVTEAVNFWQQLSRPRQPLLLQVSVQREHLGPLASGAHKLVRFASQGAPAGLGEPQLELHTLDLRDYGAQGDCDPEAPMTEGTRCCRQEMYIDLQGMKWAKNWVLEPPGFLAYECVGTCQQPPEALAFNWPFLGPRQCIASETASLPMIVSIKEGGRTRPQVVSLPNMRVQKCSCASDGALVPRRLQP
Sequence of Torsin-1A-interacting protein 1 (Homo sapiens) (Q5JTV8 whole entry, looked up): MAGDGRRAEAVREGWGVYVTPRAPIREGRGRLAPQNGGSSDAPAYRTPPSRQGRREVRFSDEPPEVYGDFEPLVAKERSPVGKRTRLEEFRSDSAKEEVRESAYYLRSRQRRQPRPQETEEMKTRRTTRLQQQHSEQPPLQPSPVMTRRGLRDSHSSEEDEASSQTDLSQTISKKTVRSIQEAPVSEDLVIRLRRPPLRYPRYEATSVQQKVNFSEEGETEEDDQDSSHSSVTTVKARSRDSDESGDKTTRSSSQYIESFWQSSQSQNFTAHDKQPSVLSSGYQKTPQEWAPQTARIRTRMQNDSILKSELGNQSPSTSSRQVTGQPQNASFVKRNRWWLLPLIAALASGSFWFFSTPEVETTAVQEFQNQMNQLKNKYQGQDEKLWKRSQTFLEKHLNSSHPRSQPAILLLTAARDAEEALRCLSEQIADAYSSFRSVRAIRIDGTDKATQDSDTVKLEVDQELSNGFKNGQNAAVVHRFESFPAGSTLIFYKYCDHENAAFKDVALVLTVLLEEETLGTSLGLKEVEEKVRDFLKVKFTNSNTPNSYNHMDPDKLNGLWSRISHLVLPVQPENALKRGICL

Regarding `CCC(CC)C(O)C1C=CC2C(=O)NC(=O)C2N1Nc1ccccn1` (stereo not given), the composite z-score in assay [1] was 0.365; in [3], 0.255; in assay [4], 0.0646; in assay [5] it was -0.161; in assay [6], -0.0704; in assay [7] it was -0.217. Also, the composite z-score in assay [8] amounted to 0.455; in assay [9], 0.275; in assay [10], 0.512. Besides, the z-score in [2] was -0.642.

As for `O=C1C[C@@](C(=O)NCCN2CCOCC2)(c2ccc([N+](=O)[O-])cc2)[C@@H](c2ccc(CO)cc2I)N1CC12CC3CC(CC(C3)C1)C2`, the composite z-score is 1.45 in assay [1]; 0.462 in assay [3]; 0.76 in [4]; -0.581 in assay [5]; -0.034 in assay [6]; -0.0146 in [7]. Also, the composite z-score is -0.388 in assay [8], 1.17 in assay [9] and 1.48 in assay [10]. The z-score in assay [2] was -3.49.

`[N-]=[N+]=NCc1ccccc1[C@@H]1OC(c2ccc(OCCCO)cc2)=N[C@]1(Cc1ccccc1)C(N)=O`: the composite z-score in assay [1] is 1.45; in assay [3] it was -0.33; in assay [4] it was 2.2; in assay [5], 1.02; in assay [6], -0.0286; in assay [7], 0.365. In addition, the composite z-score in [8] is 1.14; in [9], -0.402; in assay [10], 2.14. This molecule also returned a z-score in assay [2] of -1.3.

`CC(C)CNC(=O)[C@@]1(Cc2ccccc2I)c2ccccc2C(=O)N(C2CCCCC2)[C@H]1c1ccc(CO)cc1`: the composite z-score is 0.63 in [1]; -0.294 in [3]; 0.424 in [4]; 0.349 in [5]; 0.0477 in assay [6]; 0.199 in assay [7]. For the same molecule, the composite z-score in assay [8] was -0.237; in assay [9], 0.961; in assay [10] it was 3. This molecule also returned a z-score in assay [2] of -1.62.

Consider `[N-]=[N+]=Nc1ccccc1[C@H]1OC(c2ccc(OCCCO)cc2)=N[C@@]1(CCS(=O)(=O)c1ccccc1)C(=O)NCC(O)CO` (stereo not given in full), for which the composite z-score in assay [1] is 1.46; in [3], -0.671; in assay [4], 1.15; in [5], 0.211; in assay [6], 0.027; in assay [7], 0.0611. In addition, the results for the composite z-score in assay [8], in assay [9] and in assay [10] were -0.62, 1.93 and 1.21, respectively. In assay [2], the z-score was -0.604.

`C=CC1(C(=O)OC)CC=C(C(=O)OC)CC1` (stereo not given): the composite z-score is 1.1 in assay [1]; 1.24 in assay [3]; 0.887 in assay [4]; 0.234 in assay [5]; -0.141 in assay [6]; 1.1 in [7]. For the same molecule, the composite z-score is -0.0689 in assay [8], 1.1 in [9] and 0.605 in [10]. For the same molecule, the z-score in assay [2] was -0.928.

For the molecule `[N-]=[N+]=Nc1ccccc1[C@@H]1OC(c2ccc(OCCCO)cc2)=N[C@]1(Cc1ccccc1)C(=O)N1CCOCC1`, the composite z-score in assay [1] was 1.44; in [3], 0.425; in assay [4] it was 1.65; in assay [5], 0.959; in assay [6] it was 0.72; in [7], 0.315. Also, the composite z-score turned out to be 0.314 in [8], 1.21 in [9] and 1.3 in assay [10]. Moreover, in [2], the z-score is -1.41.

Take `COCCCNC(=O)[C@]1(CCC(=O)OC(C)(C)C)N=C(c2ccc(OCCCO)cc2)O[C@@H]1c1ccccc1CN=[N+]=[N-]`: the composite z-score in assay [1] was determined as 1.31; in assay [3] it was 0.254; in assay [4], 1.38; in assay [5], 0.282; in [6], 0.45; in [7], 0.147. The composite z-score in [8] was found to be 2.04; in assay [9] it was 1.29; in [10], 0.312. In assay [2], this molecule displayed a z-score of -1.74.

Turning to `C=C[C@H](OC)[C@@H](OC(=O)Nc1ccc(OC)cc1)c1ccc(O)c(F)c1`, the composite z-score in assay [1] was 0.625; in assay [3], -0.644; in assay [4], -1.25; in assay [5], -1.39; in [6] it was -0.28; in assay [7], 0.0952. Further, the composite z-score in [8] is -0.478; in [9], 1.14; in assay [10], -1.56. For the same molecule, in assay [2], the z-score is -0.276.

As for `C=CCOC(=O)[C@H]1[C@@H]2C(=O)O[C@@H](c3ccccc3)[C@@H](c3ccccc3)N2[C@@H](c2ccc(OCCOC(=O)[C@H]3C[C@H]4C(=O)N[C@@H](CCCCNC(C)=O)C(=O)N4[C@H]3c3ccc(O)cc3)cc2)[C@]12C(=O)Nc1ccc(I)cc12`, the composite z-score in [1] is 0.804; in assay [3], 0.418; in assay [4] it was 0.124; in assay [5], -0.732; in assay [6], -0.0236; in [7], 0.123. Further, the composite z-score in [8] was -0.238; in assay [9], 0.612; in assay [10] it was 0.963. Moreover, in assay [2], the z-score is -3.26.

Regarding `COC(=O)[C@@]1(CCS(=O)(=O)c2ccccc2)N=C(c2ccc(OCCCO)cc2)O[C@H]1c1ccccc1CN=[N+]=[N-]`, the composite z-score in assay [1] was 0.797; in [3], -0.343; in assay [4] it was 1.72; in assay [5], 0.373; in assay [6] it was -0.0539; in [7], 0.0469. Besides, the composite z-score in assay [8] is 0.647; in assay [9] it was 1.13; in assay [10], 0.829. The same molecule returned a z-score in assay [2] of -2.38.

In the case of `COCCOC(=O)N1C(=O)[C@@]2(c3ccccc31)[C@H](c1ccccc1OCCO)N1[C@H](c3ccccc3)[C@H](c3ccccc3)OC(=O)[C@H]1[C@@H]2C(=O)N1CCN(c2ncccn2)CC1`, the composite z-score in assay [1] was 0.771; in assay [3], 0.567; in assay [4] it was 1.69; in assay [5], 0.614; in assay [6], -0.096; in assay [7], 0.199. The composite z-score in assay [8] was found to be 0.441; in [9], 1.24; in [10] it was 1.46. Moreover, in assay [2], the z-score was -2.73.

Consider `CCOC(=O)C[C@H]1[C@H](OC(=O)c2ccccc2-c2ccccc2)[C@@H](NC(=O)CC(C)C)c2cc(OCCCO)ccc2N1C(=O)Cc1ccc(OC)cc1`, for which the composite z-score in assay [1] was -0.0946; in assay [3] it was -0.262; in assay [4], -0.0904; in assay [5] it was -0.265; in assay [6], -0.0953; in assay [7], 0.199. The composite z-score in assay [8] was -0.326; in assay [9], 0.784; in [10], -0.213. Also, the z-score in [2] was -1.25.

Consider `O=C1C[C@@](C(=O)NC2CC2)(c2ccc([N+](=O)[O-])cc2)[C@@H](c2ccc(CO)cc2I)N1C1CCCCC1`, for which the composite z-score in [1] was 1.43; in [3] it was 0.434; in assay [4], 0.581; in [5] it was -0.183; in assay [6], -0.101; in [7], 0.0756. The composite z-score was 0.217 in assay [8], 0.388 in [9] and 1.24 in assay [10]. The z-score in assay [2] is -1.97.

Turning to `CCCc1cc2c(n1Cc1cc(F)cc(F)c1)C(C)C1CN(C(=O)c3ccccc3)C(C)(C(=O)OC)C21` (stereo not given), the composite z-score in assay [1] is 1.35; in assay [3] it was 0.225; in assay [4], 2.31; in assay [5], 0.813; in assay [6] it was 0.36; in assay [7], -0.148. The values for the composite z-score in [8], in assay [9] and in assay [10] were 0.363, 2.6 and 2.34, respectively. Also, in assay [2], the z-score is -2.24.

Take `[N-]=[N+]=NCc1ccccc1C[C@]1(C(N)=O)COC(c2ccc(OCCCO)cc2)=N1`: the composite z-score is 0.202 in assay [1]; -0.993 in [3]; 2.01 in [4]; 1.2 in assay [5]; -0.0286 in assay [6]; -0.0441 in assay [7]. The composite z-score in assay [8] was -0.169; in assay [9], 2.59; in assay [10], 1.58. For the same molecule, in [2], the z-score was -0.17.

Consider `COC(=O)C[C@H]1O[C@]2(C(=O)N(C)c3ccccc32)[C@@H](C)[C@@H]1[Si](C)(C)F`, for which the composite z-score in assay [1] was 0.882; in assay [3], 0.392; in assay [4], 0.0461; in assay [5], -0.389; in assay [6] it was -0.0472; in assay [7] it was 0.23. In addition, the composite z-score in assay [8] is -0.357; in assay [9] it was 0.239; in assay [10], -0.0089. Moreover, the z-score in assay [2] amounted to 0.0456.
